# Where “and” joins values, the source holds several entries; their conditions need not be identical. Equal values may be shown once. Results filed as inconclusive are left out. Calls of active or inactive are those of the source. Rule for the calls: active = hit-call score of the fitted dose curve at least 0.9, where 1 is the maximum; inconclusive = response in the unintended direction; inactive = score below 0.9.
# Tests used:
# [1] = molecular target: human Raf-1 Proto-Oncogene, serine/threonine Kinase (RAF1), RAF1 (gene 5894) (UniProt P04049); assay: NVS_ENZ_hRAF1: NovaScreen (NVS) Enzymatic Assay for human Raf-1 Proto-Oncogene, serine/threonine Kinase (RAF1) (AID 2283216)
# Summary of the method: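 Single-point screening at 25 uM (duplicate), followed by singleton concentration-response to 50 uM maximum for chemicals exceeding threshold. Enzyme activity from fluorescent substrate-product mobility-shift separation after 1 h, relative to DMSO.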
# [2] = molecular target: human Protein Tyrosine Phosphatase Non-receptor Type 2 (PTPN2), PTPN2 (gene 5771) (UniProt P17706); assay: NVS_ENZ_hPTPN2: NovaScreen (NVS) Enzymatic Assay for human Protein Tyrosine Phosphatase Non-receptor Type 2 (PTPN2) (AID 2283207)
# Summary of the method: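 Activity measured as fluorescence after mobility-shift separation of substrate and product, 1 h after compound. Duplicate single-point 25 uM primary testing, concentration series for actives; inhibition scored as signal loss relative to DMSO baseline.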
# [3] = molecular target: human Protein Tyrosine Phosphatase Non-receptor Type 1 (PTPN1), PTPN1 (gene 5770) (UniProt P18031); assay: NVS_ENZ_hPTPN1: NovaScreen (NVS) Enzymatic Assay for human Protein Tyrosine Phosphatase Non-receptor Type 1 (PTPN1) (AID 2283201)
# Summary of the method: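 Chemicals were first tested in duplicate at 25 uM, and those passing threshold went on to singleton concentration series topping at 50 uM. Recombinant enzyme, specific substrate, product separated by mobility shift, fluorescence read at 1.33 h; activity loss relative to DMSO.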
# [4] = molecular target: Tyrosine-protein phosphatase non-receptor type 11 (Homo sapiens) (UniProt Q06124); assay: NVS_ENZ_hPTPN11: NovaScreen (NVS) Enzymatic Assay for human Protein Tyrosine Phosphatase Non-receptor Type 11 (PTPN11) (AID 2283202)
# Summary of the method: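 Compounds first tested in duplicate at 25 uM; those reaching ~30% inhibition rerun in singleton concentration-response, top 50 uM. Phosphatase activity measured after 0.5 h by fluorescence with mobility-shift separation, relative to DMSO.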
# [5] = molecular target: human Phosphatase and Tensin Homolog (PTEN), PTEN (gene 5728) (UniProt P60484); assay: NVS_ENZ_hPTEN: NovaScreen (NVS) Enzymatic Assay for human Phosphatase and Tensin Homolog (PTEN) (AID 2283203)
# Summary of the method: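 Loss of fluorescent product signal after mobility-shift separation reports PTEN activity, recombinant human enzyme, 1 h after compound addition. Single 25 uM duplicate screen, then concentration-response on actives; DMSO baseline.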
# [6] = molecular target: human Protein Tyrosine Phosphatase Receptor Type M (PTPRM), PTPRM (gene 5797) (UniProt P28827); assay: NVS_ENZ_hPTPRM: NovaScreen (NVS) Enzymatic Assay for human Protein Tyrosine Phosphatase Receptor Type M (PTPRM) (AID 2283215)
# Summary of the method: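 Read-out is fluorescence after electrophoretic separation of substrate and product, taken 1.33 h post-dosing with recombinant enzyme. Compounds screened at 25 uM in duplicate, then concentration series for actives; activity as signal loss relative to DMSO.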
# [7] = molecular target: PPP2CA (gene 5515) (UniProt P67775); assay: NVS_ENZ_hPPP2CA: NovaScreen (NVS) Enzymatic Assay for human Protein Phosphatase 2 Aatalytic subunit Alpha (PPP2CA) (AID 2283199)
# Summary of the method: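 Cell-free phosphatase activity: fluorescent substrate turnover by recombinant human enzyme, resolved by mobility shift at 1.33 h. Compounds passing the 25 uM duplicate primary screen were rerun in singleton series with a 50 uM top concentration.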
# [8] = molecular target: Serine/threonine-protein phosphatase PP1-alpha catalytic subunit (Homo sapiens) (UniProt P62136); assay: NVS_ENZ_hPPP1CA: NovaScreen (NVS) Enzymatic Assay for human Protein Phosphatase 1 Aatalytic subunit Alpha (PPP1CA) (AID 2283200)
# Summary of the method: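 Chemicals were first screened in duplicate at 25 uM, and those passing threshold (e.g. 30% inhibition) were run as concentration series to 50 uM. Cell-free recombinant protein, 1.33 h read, fluorescent substrate/product mobility-shift detection, normalised to DMSO.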
# [9] = molecular target: Tyrosine-protein phosphatase non-receptor type 12 (Homo sapiens) (UniProt Q05209); assay: NVS_ENZ_hPTPN12: NovaScreen (NVS) Enzymatic Assay for human Protein Tyrosine Phosphatase Non-receptor Type 12 (PTPN12) (AID 2283204)
# Summary of the method: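 Single-concentration duplicates (25 uM) preceded singleton concentration-response up to 50 uM for chemicals passing threshold. Cell-free recombinant PTPN12 activity was read 1.33 h after dosing via fluorescence after mobility-shift separation; loss of signal versus DMSO.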
# [10] = molecular target: Tyrosine-protein phosphatase non-receptor type 13 (Homo sapiens) (UniProt Q12923); assay: NVS_ENZ_hPTPN13: NovaScreen (NVS) Enzymatic Assay for human Protein Tyrosine Phosphatase Non-receptor Type 13 (PTPN13) (AID 2283205)
# Summary of the method: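 Screened first at a single 25 uM in duplicate; compounds passing the threshold (e.g. 30% inhibition) were rerun in concentration series, top 50 uM. Recombinant enzyme, fluorescent substrate, mobility-shift separation, 0.5 h read. Data fitted as inhibition relative to DMSO.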
# [11] = molecular target: human Protein Tyrosine Phosphatase Receptor Type B (PTPRB), PTPRB (gene 5787) (UniProt P23467); assay: NVS_ENZ_hPTPRB: NovaScreen (NVS) Enzymatic Assay for human Protein Tyrosine Phosphatase Receptor Type B (PTPRB) (AID 2283211)
# Summary of the method: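 Recombinant human PTPRB with a fluorescent substrate, product separated by electrophoretic mobility shift; read 1 h after dosing. Primary screen in duplicate at 25 uM; actives then retested in concentration series; loss of signal versus DMSO.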
# [12] = molecular target: human Sirtuin 2 (SIRT2), SIRT2 (gene 22933) (UniProt Q8IXJ6); assay: NVS_ENZ_hSIRT2: NovaScreen (NVS) Enzymatic Assay for human Sirtuin 2 (SIRT2) (AID 2283217)
# Summary of the method: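 Single-point duplicate screen at 25 uM, then concentration-response (max 50 uM) for chemicals passing threshold. Enzyme activity of recombinant human SIRT2 measured after 1 hr by fluorescence with mobility-shift separation of product; DMSO baseline.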
# [13] = molecular target: human Protein Tyrosine Phosphatase Receptor Type F (PTPRF), PTPRF (gene 5792) (UniProt P10586); assay: NVS_ENZ_hPTPRF: NovaScreen (NVS) Enzymatic Assay for human Protein Tyrosine Phosphatase Receptor Type F (PTPRF) (AID 2283213)
# Summary of the method: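 Cell-free fluorescence enzyme assay with recombinant protein and substrate; product separated by electrophoretic mobility shift. Read 1 h after dosing, single 25 uM duplicate screen, then concentration-response up to 50 uM; loss of signal vs DMSO.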
# [14] = molecular target: human Protein Tyrosine Phosphatase Non-receptor Type 4 (PTPN4), PTPN4 (gene 5775) (UniProt P29074); assay: NVS_ENZ_hPTPN4: NovaScreen (NVS) Enzymatic Assay for human Protein Tyrosine Phosphatase Non-receptor Type 4 (PTPN4) (AID 2283208)
# Summary of the method: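 Screened in duplicate at 25 uM, with hits then titrated to a top concentration of 50 uM. Recombinant Sf9-derived PTPN4 turnover was read by fluorescence with electrophoretic separation, 1.33 h after compound addition. DMSO served as baseline.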
# [15] = molecular target: human Protein Tyrosine Phosphatase Non-receptor Type 9 (PTPN9), PTPN9 (gene 5780) (UniProt P43378); assay: NVS_ENZ_hPTPN9: NovaScreen (NVS) Enzymatic Assay for human Protein Tyrosine Phosphatase Non-receptor Type 9 (PTPN9) (AID 2283209)
# Summary of the method: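 Sf9-expressed enzyme in a cell-free assay, fluorescence read 1.33 h after dosing with mobility-shift separation of substrate and product. Tested at 25 uM in duplicate, then up to 50 uM; signal loss versus DMSO.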
# Chain of human Protein Tyrosine Phosphatase Non-receptor Type 4 (PTPN4), PTPN4 (gene 5775) (P29074 whole entry, looked up): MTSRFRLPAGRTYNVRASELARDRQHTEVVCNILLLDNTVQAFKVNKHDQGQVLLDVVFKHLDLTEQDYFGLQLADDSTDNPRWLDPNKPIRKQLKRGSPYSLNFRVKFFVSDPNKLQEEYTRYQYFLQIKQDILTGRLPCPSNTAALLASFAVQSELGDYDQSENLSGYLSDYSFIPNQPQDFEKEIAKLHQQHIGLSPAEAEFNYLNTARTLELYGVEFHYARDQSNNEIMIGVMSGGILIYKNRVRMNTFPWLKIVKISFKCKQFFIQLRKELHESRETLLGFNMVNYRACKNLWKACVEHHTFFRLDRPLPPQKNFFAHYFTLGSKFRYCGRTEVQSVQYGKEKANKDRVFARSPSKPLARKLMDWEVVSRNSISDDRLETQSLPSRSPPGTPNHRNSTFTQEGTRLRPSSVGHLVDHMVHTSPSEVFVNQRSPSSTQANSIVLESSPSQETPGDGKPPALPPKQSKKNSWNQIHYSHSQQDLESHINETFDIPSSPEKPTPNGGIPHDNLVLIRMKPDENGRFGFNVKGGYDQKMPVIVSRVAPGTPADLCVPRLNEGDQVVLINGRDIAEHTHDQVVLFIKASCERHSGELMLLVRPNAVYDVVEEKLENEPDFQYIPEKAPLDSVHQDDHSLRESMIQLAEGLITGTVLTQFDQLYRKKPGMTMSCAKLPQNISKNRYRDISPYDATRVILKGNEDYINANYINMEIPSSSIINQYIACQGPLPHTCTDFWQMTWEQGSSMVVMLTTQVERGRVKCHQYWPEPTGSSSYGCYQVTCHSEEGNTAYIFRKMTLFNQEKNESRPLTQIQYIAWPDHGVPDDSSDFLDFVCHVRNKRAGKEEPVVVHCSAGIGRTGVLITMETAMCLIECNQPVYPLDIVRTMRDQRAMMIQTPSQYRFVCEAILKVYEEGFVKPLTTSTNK
# Chain of human Raf-1 Proto-Oncogene, serine/threonine Kinase (RAF1), RAF1 (gene 5894) (P04049 whole entry, looked up): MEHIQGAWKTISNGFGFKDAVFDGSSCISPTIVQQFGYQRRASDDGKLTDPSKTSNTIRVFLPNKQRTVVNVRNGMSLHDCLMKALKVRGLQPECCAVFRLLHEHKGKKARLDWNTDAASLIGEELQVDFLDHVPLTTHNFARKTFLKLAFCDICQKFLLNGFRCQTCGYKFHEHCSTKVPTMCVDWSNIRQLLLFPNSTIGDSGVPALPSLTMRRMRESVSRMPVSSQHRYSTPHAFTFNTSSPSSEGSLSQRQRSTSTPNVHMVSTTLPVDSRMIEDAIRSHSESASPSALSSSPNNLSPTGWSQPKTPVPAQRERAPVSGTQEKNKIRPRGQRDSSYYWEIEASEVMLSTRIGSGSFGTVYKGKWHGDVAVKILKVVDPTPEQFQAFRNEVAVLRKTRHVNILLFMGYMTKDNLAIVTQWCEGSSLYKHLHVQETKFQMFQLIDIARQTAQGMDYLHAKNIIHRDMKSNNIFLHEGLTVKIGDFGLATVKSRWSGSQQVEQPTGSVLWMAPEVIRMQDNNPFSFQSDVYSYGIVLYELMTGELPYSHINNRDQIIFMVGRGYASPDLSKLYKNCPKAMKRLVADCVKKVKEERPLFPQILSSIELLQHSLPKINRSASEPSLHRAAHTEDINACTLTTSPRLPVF
# Chain of human Sirtuin 2 (SIRT2), SIRT2 (gene 22933) (Q8IXJ6 whole entry, looked up): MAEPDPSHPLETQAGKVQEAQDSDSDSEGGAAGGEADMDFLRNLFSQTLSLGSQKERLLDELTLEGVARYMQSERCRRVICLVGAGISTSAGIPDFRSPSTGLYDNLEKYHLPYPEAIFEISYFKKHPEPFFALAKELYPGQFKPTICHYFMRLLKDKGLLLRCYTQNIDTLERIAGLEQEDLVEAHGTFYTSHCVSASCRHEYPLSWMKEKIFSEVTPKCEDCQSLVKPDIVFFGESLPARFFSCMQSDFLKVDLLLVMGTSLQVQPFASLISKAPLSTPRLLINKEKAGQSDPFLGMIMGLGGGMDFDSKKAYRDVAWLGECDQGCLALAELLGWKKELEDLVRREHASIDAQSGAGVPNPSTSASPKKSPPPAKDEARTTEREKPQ
# Chain of human Protein Tyrosine Phosphatase Receptor Type M (PTPRM), PTPRM (gene 5797) (P28827 whole entry, looked up): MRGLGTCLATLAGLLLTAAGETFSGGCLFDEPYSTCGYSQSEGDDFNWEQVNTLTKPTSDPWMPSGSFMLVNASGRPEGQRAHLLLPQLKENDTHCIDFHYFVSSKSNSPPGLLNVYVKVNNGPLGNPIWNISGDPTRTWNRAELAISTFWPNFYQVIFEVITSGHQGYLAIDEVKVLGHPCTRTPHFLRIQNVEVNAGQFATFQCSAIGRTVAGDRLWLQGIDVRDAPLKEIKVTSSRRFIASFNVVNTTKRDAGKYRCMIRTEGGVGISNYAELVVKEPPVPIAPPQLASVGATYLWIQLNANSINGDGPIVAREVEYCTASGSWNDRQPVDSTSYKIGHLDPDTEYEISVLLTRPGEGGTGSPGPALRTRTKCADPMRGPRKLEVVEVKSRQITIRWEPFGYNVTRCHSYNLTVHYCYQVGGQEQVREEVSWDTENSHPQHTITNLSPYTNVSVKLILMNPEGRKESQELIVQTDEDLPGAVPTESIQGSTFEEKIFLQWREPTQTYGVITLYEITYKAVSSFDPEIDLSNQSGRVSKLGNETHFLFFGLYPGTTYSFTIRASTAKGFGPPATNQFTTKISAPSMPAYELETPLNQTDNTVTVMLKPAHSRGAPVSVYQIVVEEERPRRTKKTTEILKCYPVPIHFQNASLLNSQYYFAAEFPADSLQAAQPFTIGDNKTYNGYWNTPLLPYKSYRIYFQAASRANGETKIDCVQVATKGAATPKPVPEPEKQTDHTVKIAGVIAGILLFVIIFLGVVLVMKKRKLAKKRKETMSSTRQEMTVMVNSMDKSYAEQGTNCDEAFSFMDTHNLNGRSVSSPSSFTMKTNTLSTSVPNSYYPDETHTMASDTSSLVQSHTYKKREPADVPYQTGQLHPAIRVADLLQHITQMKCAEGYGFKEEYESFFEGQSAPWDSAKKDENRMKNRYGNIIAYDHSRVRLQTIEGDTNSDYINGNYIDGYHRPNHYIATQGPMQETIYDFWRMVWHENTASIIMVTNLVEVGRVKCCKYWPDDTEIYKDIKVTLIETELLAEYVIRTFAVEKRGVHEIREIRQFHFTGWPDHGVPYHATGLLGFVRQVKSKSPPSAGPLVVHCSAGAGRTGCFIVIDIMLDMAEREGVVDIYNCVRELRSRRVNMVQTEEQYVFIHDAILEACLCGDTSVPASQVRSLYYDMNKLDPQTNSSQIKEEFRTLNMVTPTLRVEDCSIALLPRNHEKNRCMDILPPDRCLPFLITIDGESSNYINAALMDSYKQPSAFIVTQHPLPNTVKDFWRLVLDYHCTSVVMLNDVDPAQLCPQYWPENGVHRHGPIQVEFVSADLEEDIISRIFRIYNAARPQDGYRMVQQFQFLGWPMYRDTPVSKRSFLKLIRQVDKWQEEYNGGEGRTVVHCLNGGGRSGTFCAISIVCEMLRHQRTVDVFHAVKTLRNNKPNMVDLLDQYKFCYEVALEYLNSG
# Chain of human Phosphatase and Tensin Homolog (PTEN), PTEN (gene 5728) (P60484 whole entry, looked up): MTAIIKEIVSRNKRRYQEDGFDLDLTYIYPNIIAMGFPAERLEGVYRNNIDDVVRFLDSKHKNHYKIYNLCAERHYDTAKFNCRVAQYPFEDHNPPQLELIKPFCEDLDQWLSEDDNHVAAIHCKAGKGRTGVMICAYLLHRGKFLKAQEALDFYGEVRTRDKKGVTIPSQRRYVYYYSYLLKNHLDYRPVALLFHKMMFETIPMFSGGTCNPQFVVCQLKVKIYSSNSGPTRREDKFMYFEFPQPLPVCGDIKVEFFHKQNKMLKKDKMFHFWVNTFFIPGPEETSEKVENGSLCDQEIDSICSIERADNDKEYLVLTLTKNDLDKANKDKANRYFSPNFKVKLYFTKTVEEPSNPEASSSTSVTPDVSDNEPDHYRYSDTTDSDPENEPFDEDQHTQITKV
# Chain of Tyrosine-protein phosphatase non-receptor type 11 (Homo sapiens) (Q06124 whole entry, looked up): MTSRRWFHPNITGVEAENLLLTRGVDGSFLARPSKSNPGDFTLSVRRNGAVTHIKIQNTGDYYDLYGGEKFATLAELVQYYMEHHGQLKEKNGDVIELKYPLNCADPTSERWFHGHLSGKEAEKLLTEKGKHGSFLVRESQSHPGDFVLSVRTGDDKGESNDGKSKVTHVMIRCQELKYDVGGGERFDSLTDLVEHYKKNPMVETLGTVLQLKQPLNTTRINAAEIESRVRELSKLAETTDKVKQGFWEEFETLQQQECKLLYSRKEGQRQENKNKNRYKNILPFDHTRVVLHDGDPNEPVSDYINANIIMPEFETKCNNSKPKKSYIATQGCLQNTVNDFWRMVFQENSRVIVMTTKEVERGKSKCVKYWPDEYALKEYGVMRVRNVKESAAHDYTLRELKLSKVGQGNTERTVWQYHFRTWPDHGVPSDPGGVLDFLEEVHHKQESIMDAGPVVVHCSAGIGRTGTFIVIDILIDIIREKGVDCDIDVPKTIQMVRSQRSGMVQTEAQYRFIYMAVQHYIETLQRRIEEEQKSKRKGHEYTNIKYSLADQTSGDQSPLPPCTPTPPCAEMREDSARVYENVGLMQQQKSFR
# Chain of human Protein Tyrosine Phosphatase Non-receptor Type 2 (PTPN2), PTPN2 (gene 5771) (P17706 whole entry, looked up): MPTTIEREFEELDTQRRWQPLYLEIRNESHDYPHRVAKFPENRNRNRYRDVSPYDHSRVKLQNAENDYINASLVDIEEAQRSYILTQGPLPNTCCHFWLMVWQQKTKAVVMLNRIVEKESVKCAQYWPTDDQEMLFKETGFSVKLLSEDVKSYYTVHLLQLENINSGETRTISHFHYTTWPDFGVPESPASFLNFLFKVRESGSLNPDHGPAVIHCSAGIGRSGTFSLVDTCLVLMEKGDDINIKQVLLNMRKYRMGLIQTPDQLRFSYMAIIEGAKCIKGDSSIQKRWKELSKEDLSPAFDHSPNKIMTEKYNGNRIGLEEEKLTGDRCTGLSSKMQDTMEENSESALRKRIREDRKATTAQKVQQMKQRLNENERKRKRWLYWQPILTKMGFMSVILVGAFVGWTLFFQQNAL
smiles,measurement,setting,value
CNC(=O)/C=C(\C)OP(=O)(OC)OC,outcome,[1],inactive
CC(C)(C)C(O)/C(=C\c1ccc(Cl)cc1Cl)n1cncn1 (stereo not drawn),outcome,[2],inactive
N#Cc1c(Cl)c(Cl)c(Cl)c(C#N)c1Cl,outcome,[3],inactive
same,AC50,[4],40 µM (active)
same,outcome,[5],inactive
same,outcome,[6],inactive
O=C(O)C(F)(F)C(F)(F)C(F)(F)C(F)(F)C(F)(F)C(F)(F)C(F)(F)F,AC50,[7],25 µM (active)
same,AC50,[8],0.493 µM (active)
same,outcome,[3],inactive
same,outcome,[4],inactive
same,outcome,[5],inactive
same,outcome,[9],inactive
same,outcome,[10],inactive
same,outcome,[2],inactive
same,outcome,[11],inactive
same,outcome,[6],inactive
CCOc1nc(NC)nc(NC(=O)NS(=O)(=O)c2ccccc2C(=O)OC)n1,outcome,[1],inactive
CC[C@H](C)[C@H]1O[C@]2(C=C[C@@H]1C)C[C@@H]1C[C@@H](C/C=C(\C)[C@@H](O[C@H]3C[C@H](OC)[C@@H](O[C@H]4C[C@H](OC)[C@@H](O)[C@H](C)O4)[C@H](C)O3)[C@@H](C)/C=C/C=C3\CO[C@@H]4[C@H](O)C(C)=C[C@@H](C(=O)O1)[C@]34O)O2 (tested in a mixture with another compound),outcome,[4],inactive
same,AC50,[2],41.1 µM (active)
same,AC50,[6],45.3 µM (active)
CCCN(CCOc1c(Cl)cc(Cl)cc1Cl)C(=O)n1ccnc1,AC50,[12],10.8 µM (active)
CCS(=O)(=O)c1cccnc1S(=O)(=O)NC(=O)Nc1nc(OC)cc(OC)n1,outcome,[5],inactive
same,outcome,[13],inactive
same,outcome,[6],inactive
same,outcome,[1],inactive
CCC(C)(C)C(=O)OC1=C(c2ccc(Cl)cc2Cl)C(=O)OC12CCCCC2,outcome,[6],inactive
same,AC50,[12],18.9 µM (active)
Oc1ccc(Cl)cc1Cc1ccccc1,outcome,[1],inactive
same,AC50,[12],3.4 µM (active) and 9.3 µM (active)
CN1CSC(=S)N(C)C1,outcome,[2],inactive
same,outcome,[14],inactive
same,outcome,[15],inactive
same,AC50,[13],10.1 µM (active)
same,AC50,[6],25 µM (active)
COC(=O)c1ccccc1S(=O)(=O)NC(=O)Nc1nc(C)nc(OC)n1,outcome,[11],inactive
O=C1c2ccccc2C(=O)N1SC(Cl)(Cl)Cl,outcome,[2],inactive
same,outcome,[14],inactive
N#CN,outcome,[8],inactive
COC(=O)c1ccccc1S(=O)(=O)NC(=O)N(C)c1nc(C)nc(OC)n1,outcome,[8],inactive
same,outcome,[10],inactive
same,outcome,[2],inactive
same,outcome,[14],inactive
same,outcome,[15],inactive

# From PubChem BioAssay (EPA / NIEHS)
